In general, AC50 refers to the midpoint of the concentration-response curve, whichever way the signal moves.

The structures appear in SMILES notation. “And” between values parts separate entries of the source, which are not always exact repeats. Equal values may be shown once. Inconclusive results are not listed. The source made the active and inactive calls. How the source made its calls: active means hit-call score of the fitted dose curve at least 0.9, where 1 is the maximum; inconclusive means response in the unintended direction; inactive means score below 0.9.

rat Glycine Receptor, Strychnine-sensitive (GlyRStrySens), Glra1 (gene 25674), sequence (P07727 whole entry, looked up): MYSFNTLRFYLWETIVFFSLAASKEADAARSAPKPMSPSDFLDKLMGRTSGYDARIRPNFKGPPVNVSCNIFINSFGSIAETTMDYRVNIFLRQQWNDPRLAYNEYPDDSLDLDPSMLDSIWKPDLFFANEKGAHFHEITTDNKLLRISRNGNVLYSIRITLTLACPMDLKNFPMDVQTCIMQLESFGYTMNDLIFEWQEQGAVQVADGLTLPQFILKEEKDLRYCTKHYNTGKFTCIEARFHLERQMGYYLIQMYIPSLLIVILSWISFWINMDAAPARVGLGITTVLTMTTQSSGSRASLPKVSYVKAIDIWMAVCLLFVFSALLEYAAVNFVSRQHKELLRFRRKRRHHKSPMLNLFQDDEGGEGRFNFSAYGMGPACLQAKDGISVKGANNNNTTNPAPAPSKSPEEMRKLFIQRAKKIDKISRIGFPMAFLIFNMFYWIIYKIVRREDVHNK
bovine Estrogen Receptor (ER), ESR1 (gene 407238), sequence (P49884 whole entry, looked up): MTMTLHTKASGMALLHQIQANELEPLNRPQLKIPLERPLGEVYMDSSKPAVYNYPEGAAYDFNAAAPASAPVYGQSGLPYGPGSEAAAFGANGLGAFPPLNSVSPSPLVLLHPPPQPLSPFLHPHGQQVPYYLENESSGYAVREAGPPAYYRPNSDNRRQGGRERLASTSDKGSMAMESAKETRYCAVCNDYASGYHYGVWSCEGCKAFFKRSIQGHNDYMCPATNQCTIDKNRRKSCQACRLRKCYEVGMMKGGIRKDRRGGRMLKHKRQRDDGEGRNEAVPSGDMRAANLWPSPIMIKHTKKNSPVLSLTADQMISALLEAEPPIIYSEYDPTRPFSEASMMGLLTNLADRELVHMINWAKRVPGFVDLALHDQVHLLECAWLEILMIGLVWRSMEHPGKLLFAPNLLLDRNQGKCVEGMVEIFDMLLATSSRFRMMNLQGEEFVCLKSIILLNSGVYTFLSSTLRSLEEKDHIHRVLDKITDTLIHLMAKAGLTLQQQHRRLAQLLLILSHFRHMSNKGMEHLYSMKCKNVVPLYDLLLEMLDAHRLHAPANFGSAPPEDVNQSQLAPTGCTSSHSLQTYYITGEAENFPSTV
human Peripheral-type Benzodiazepine Receptor (PBR), TSPO (gene 706), sequence (P30536 whole entry, looked up): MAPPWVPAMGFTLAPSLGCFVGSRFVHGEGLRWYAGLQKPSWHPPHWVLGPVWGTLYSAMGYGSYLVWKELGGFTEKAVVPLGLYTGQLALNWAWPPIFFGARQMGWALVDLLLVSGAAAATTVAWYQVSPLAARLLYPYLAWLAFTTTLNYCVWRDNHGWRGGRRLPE
rat Peripheral-type Benzodiazepine Receptor (PBR), Tspo (gene 24230), sequence (P16257 whole entry, looked up): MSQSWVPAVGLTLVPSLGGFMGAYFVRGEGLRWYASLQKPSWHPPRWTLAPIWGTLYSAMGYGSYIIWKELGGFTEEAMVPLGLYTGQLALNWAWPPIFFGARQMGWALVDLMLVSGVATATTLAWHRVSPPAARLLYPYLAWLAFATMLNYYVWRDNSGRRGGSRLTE

The first assay has as its target human Peripheral-type Benzodiazepine Receptor (PBR), TSPO (gene 706) (UniProt P30536). Description: NVS_MP_hPBR: NovaScreen (NVS) Membrane Protein Assay for human Peripheral-type Benzodiazepine Receptor (PBR) (AID 2283331).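 Further: hits reduce radioligand binding relative to DMSO baseline.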 The procedure, abridged:
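Human colonic cell membranes were incubated with test chemical for 1 hour; radioligand binding was measured by filter-based scintillation counting. Primary screen ran in duplicate at 25 uM, with actives followed in concentration series; loss of signal versus DMSO baseline.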
With `CC1COC(Cn2cncn2)(c2ccc(Oc3ccc(Cl)cc3)cc2Cl)O1` (stereo not drawn), the result was inactive.

Regarding `CNC(=O)ON=CC(C)(C)SC`, the result was inactive.

`COP(N)(=O)SC` (stereo not drawn): the molecule was called inactive.

Consider `CON(C)C(=O)Nc1ccc(Cl)c(Cl)c1`, for which the AC50 is 11.9 µM (active) [middle of 4 runs].

Turning to `CCOP(=S)(OCC)SCn1c(=O)oc2cc(Cl)ccc21`, the AC50 is 2.65 µM (active).

As to `COC(=O)c1ccccc1C(=O)OC`, the molecule was classed as inactive.

On to `CCNc1nc(Cl)nc(NCC)n1`, for which the AC50 was 46.2 µM (active).

For the molecule `COP(=S)(OC)Oc1nc(Cl)c(Cl)cc1Cl`, the AC50 was 17.9 µM (active).

For the molecule `CCCCNC(=O)OCC#CI`, the AC50 is 38.2 µM (active) and 41.3 µM (active).

Take `C#CCOS(=O)OC1CCCCC1Oc1ccc(C(C)(C)C)cc1` (stereo not drawn): the AC50 is 18.2 µM (active).

`CC1=C(C(=O)Nc2ccccc2)SCCO1`: the AC50 is 20.5 µM (active).

In the case of `Cc1ccc(-c2c(Cl)nc(C#N)n2S(=O)(=O)N(C)C)cc1`, the molecule was called inactive.

For the molecule `COC(=O)N(OC)c1ccccc1COc1ccn(-c2ccc(Cl)cc2)n1`, the AC50 was 0.105 µM (active).

The next assay addresses rat Peripheral-type Benzodiazepine Receptor (PBR), Tspo (gene 24230) (UniProt P16257). Description: NVS_MP_rPBR: NovaScreen (NVS) Membrane Protein Assay for rat Peripheral-type Benzodiazepine Receptor (PBR) (AID 2283335). The procedure, abridged: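 Rat kidney membranes; radioligand binding with displacement, filter-based scintillation counting, 1 h incubation. Primary screen in duplicate at 25 uM, actives followed in concentration series; loss of binding vs DMSO.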
With `CC1COC(Cn2cncn2)(c2ccc(Oc3ccc(Cl)cc3)cc2Cl)O1` (stereo not drawn), the molecule was classed as inactive.

Take `CON(C)C(=O)Nc1ccc(Cl)c(Cl)c1`: the AC50 was 4.62 µM (active) [middle of 4 runs].

Take `CCOP(=S)(OCC)SCn1c(=O)oc2cc(Cl)ccc21`: the AC50 was 4.01 µM (active).

Regarding `CO/C=C(/C(=O)OC)c1ccccc1Oc1cc(Oc2ccccc2C#N)ncn1`, the AC50 was 3.17 µM (active) [middle of 4 runs].

For `CCNc1nc(Cl)nc(NCC)n1`, the molecule was called inactive.

Regarding `COP(=S)(OC)Oc1nc(Cl)c(Cl)cc1Cl`, the AC50 is 7 µM (active).

Regarding `CCCCNC(=O)OCC#CI`, the AC50 was 12.8 µM (active) and 10.7 µM (active).

Consider `C#CCOS(=O)OC1CCCCC1Oc1ccc(C(C)(C)C)cc1` (stereo not drawn), for which the AC50 is 14.5 µM (active).

For `CC1=C(C(=O)Nc2ccccc2)SCCO1`, the AC50 is 12.3 µM (active).

Consider `Cc1ccc(-c2c(Cl)nc(C#N)n2S(=O)(=O)N(C)C)cc1`, for which the result was inactive.

Regarding `COC(=O)N(OC)c1ccccc1COc1ccn(-c2ccc(Cl)cc2)n1`, the AC50 is 0.26 µM (active).

The next assay has as its target rat Glycine Receptor, Strychnine-sensitive (GlyRStrySens), Glra1 (gene 25674) (UniProt P07727). The assay can be described thus: NVS_LGIC_rGlyRStrySens: NovaScreen (NVS) Ligand-Gated Ion Channel Assay for rat Glycine Receptor, Strychnine-sensitive (GlyRStrySens) (AID 2283341). The procedure, abridged:
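Radioligand displacement on rat spinal cord membranes, 1 hr, filter scintillation read-out. Single-concentration duplicate screen at 25 uM; chemicals meeting threshold (e.g., 30% inhibition) rerun in concentration-response up to 50 uM. Loss of binding fitted versus DMSO.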
As for `Cc1c(F)c(F)c(COC(=O)C2C(/C=C(\Cl)C(F)(F)F)C2(C)C)c(F)c1F` (stereo not drawn), the molecule was classed as inactive.

As for `CCCCNC(=O)n1c(NC(=O)OC)nc2ccccc21`, the molecule was called inactive.

On to `CC(Oc1ccc(Cl)cc1Cl)C(=O)O` (stereo not drawn), for which the molecule was called inactive.

The subject of the next assay is guinea pig Histamine Receptor (H2), gene 100729734. The assay can be described thus: NVS_GPCR_gH2: NovaScreen (NVS) G Protein-Coupled Receptor Assay for guinea pig Histamine Receptor (H2) (AID 2283342). The procedure, abridged:
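Radioligand displacement on guinea pig striatal membranes, 1 h after dosing, filter-based scintillation counting; loss of signal versus DMSO. Single-point screen at 25 uM in duplicate, then concentration-response up to 50 uM.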
With `CC1COC(Cn2cncn2)(c2ccc(Oc3ccc(Cl)cc3)cc2Cl)O1` (stereo not drawn), the call was inactive.

As for `CCOP(=S)(OCC)SCn1c(=O)oc2cc(Cl)ccc21`, the outcome was inactive.

For `COC(=O)c1ccccc1C(=O)OC`, the outcome was inactive.

For the molecule `CCCCNC(=O)OCC#CI`, the result was inactive.

A further assay relates to NCBI gene 100848466. The assay can be described thus: NVS_NR_bPR: NovaScreen (NVS) Nuclear Receptor Binding Assay for bovine Progextron Receptor (PR) (AID 2283343).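 On AC50: actives lower bound radioligand signal below DMSO meaning displacement of the label.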 The procedure, abridged: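 Bovine uterine membrane preparation, cell-free; radioligand competitive displacement measured by scintillation counting 18 hours after dosing. Loss of signal versus DMSO baseline indicates binding; primary HTS single concentration 25 uM in duplicate, actives followed in concentration series.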
Regarding `CNC(=O)ON=CC(C)(C)SC`, the molecule was classed as inactive.

Regarding `CON(C)C(=O)Nc1ccc(Cl)c(Cl)c1`, the molecule was called inactive.

Turning to `CCOP(=S)(OCC)SCn1c(=O)oc2cc(Cl)ccc21`, the AC50 is 2.98 µM (active).

Consider `CO/C=C(/C(=O)OC)c1ccccc1Oc1cc(Oc2ccccc2C#N)ncn1`, for which the call was inactive.

Consider `COC(=O)c1ccccc1C(=O)OC`, for which the molecule was called inactive.

As to `COP(=S)(OC)Oc1nc(Cl)c(Cl)cc1Cl`, the AC50 was 17.3 µM (active).

As for `CCCCNC(=O)OCC#CI`, the call was inactive.

Turning to `C#CCOS(=O)OC1CCCCC1Oc1ccc(C(C)(C)C)cc1` (stereo not drawn), the molecule was classed as inactive.

The next assay concerns the target bovine Estrogen Receptor (ER), ESR1 (gene 407238) (UniProt P49884). The assay can be described thus: NVS_NR_bER: NovaScreen (NVS) Nuclear Receptor Binding Assay for bovine Estrogen Receptor (ER) (AID 2283345).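 Further: actives lower the bound radioligand count which means they displace the ER ligand.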 The procedure, abridged: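 Cell-free radioligand binding with receptor from bovine uterine membranes, read by scintillation counting 18 h after dosing. Loss of specific binding was scored against DMSO; primary screen at 25 uM in duplicate, actives then run as concentration series.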
As to `CCCN(CCC)c1c([N+](=O)[O-])cc(S(N)(=O)=O)cc1[N+](=O)[O-]`, the molecule was called inactive.

`Cc1c(F)c(F)c(COC(=O)C2C(/C=C(\Cl)C(F)(F)F)C2(C)C)c(F)c1F` (stereo not drawn): the molecule was classed as inactive.

As for `COP(N)(=O)SC` (stereo not drawn), the call was inactive.

As to `CO/C=C(/C(=O)OC)c1ccccc1Oc1cc(Oc2ccccc2C#N)ncn1`, the result was inactive.

Regarding `COc1cnc(OC)n2nc(NS(=O)(=O)c3c(OCC(F)F)cccc3C(F)(F)F)nc12`, the molecule was classed as inactive.

Turning to `COc1nc(C)nc(NC(=O)NS(=O)(=O)c2ccccc2Cl)n1`, the result was inactive.

As for `CCNc1nc(Cl)nc(NCC)n1`, the outcome was inactive.

`CCCCNC(=O)OCC#CI`: the molecule was called inactive.

As to `Cc1cc(Cl)ccc1OCC(=O)O`, the molecule was classed as inactive.

Source of the values: PubChem BioAssay (EPA / NIEHS).
